# Assay results as given in the supplement of paper PMC3334620.
# Whole data set: some 33,000 sequences, median “E-score (-0.5 to 0.5)” near -8e-05, cut for the highest 2% near 0.23. Many of the other results were omitted from the sample, so the highest values are more common in it than they were.
# Biological target: T1, Nrg2 (UniProt P38082)
# T1 sequence: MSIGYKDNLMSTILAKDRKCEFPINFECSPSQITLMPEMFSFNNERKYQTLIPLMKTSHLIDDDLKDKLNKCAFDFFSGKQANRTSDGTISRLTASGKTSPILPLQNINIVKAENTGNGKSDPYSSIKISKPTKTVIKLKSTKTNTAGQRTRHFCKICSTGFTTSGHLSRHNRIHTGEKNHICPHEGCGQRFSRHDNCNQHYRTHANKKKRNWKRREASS
# Assay: PBM E-score (8-mer binding enrichment) (E-score (-0.5 to 0.5)); higher = stronger / more preferred TF binding
# Settings: protein concentration: 100 nM; construct: GST-full length
# Procedure, shortened: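 Full-length yeast transcription factors or their DNA-binding domains, GST-tagged and expressed with PURExpress, were applied at about 100-200 nM to universal all-10-mer Agilent arrays. These arrays had been made double-stranded by primer extension on fresh or once-stripped slides. Detection used fluorescent anti-GST, normalisation used masliner, and E-scores for ungapped eight-base words pooled with reverse complements came from the Universal PBM Analysis Suite.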
row,Sequence,PBM E-score
1,GATATATC,0.0168
2,CCAAGAGA,-0.14
3,CATGGTAC,0.00349
4,AACACTAT,0.252
5,CTGATCTA,0.00323
6,AGAGTTAG,-0.0429
7,GCGGAATA,0.0652
8,AGTCCCTA,0.0553
9,CAACTCGA,0.0207
10,AGAACCTC,-0.232
11,GGTGCCTA,-0.0877
12,ATATCTTG,0.0388
13,AGTCGACT,0.243
14,AGATTACG,0.121
15,AAATCGAC,0.237
16,ATGAATGG,0.339
17,ACCCTAGC,0.0587
18,AGGGACCG,0.231
19,GACCCTTA,0.321
20,ATAGGTTA,-0.00463
21,TAGAACAA,-0.00331
22,GACCCTAA,0.237
23,CAAGCGGC,0.0964

row,Sequence,PBM E-score
1,GCACCCTA,0.105
2,CAAGAGAG,-0.0197
3,CCACGGAA,0.00928
4,ATATAACA,0.078
5,AAGCGCTC,0.0396
6,CTACAAAG,0.116
7,CTCTCACA,0.124
8,AACGCGAA,0.249
9,GTCTAAAA,-0.0766
10,ACGTCAGC,0.129
11,ACCCTGCG,0.254
12,CAGAGCGC,-0.213
13,AGCAAACA,0.0834
14,AAAACTTA,0.0488
15,GACAGTGC,0.0298
16,ATCTCGCC,0.0341
17,ATATTATA,0.0282
18,TATCCTGA,0.202
19,AACCCCGG,0.0231
20,CATCTCAA,-0.0442
21,AAAGTTGG,0.132
22,CTTGCAAC,0.124
23,AATAATAA,0.0987

row,Sequence,PBM E-score
1,ATTCGGGA,0.0112
2,GCAGGGGA,-0.192
3,AGATCTAT,-0.0448
4,AGACGCTA,-0.138
5,ACTCATGA,0.143
6,CGAACGCA,0.282
7,CTGGAATA,0.193
8,AATTTCGA,0.0453
9,CCCTGTGA,0.059
10,CGACAATC,0.009
11,ACAGCTGA,0.0892
12,AATCCTCC,-0.123
13,CGAGCTCG,0.241
14,GACTGAGA,-0.102
15,GTTAGTTA,0.0784
16,CTATTAAA,0.151
17,CACTACTG,0.077
18,AATTATAC,0.122
19,ACTGGCCT,-0.0393
20,ACCAACAG,-0.00807
21,AGAGTTGA,-0.073
22,AGCAGTGC,-0.287
23,ACATGGTA,-0.0687

row,Sequence,PBM E-score
1,GAACCCCC,-0.322
2,AAATATTA,0.247
3,AAACTAGG,-0.0197
4,ATACGCAG,-0.235
5,AAAACGCG,0.285
6,CCATCCTC,-0.111
7,AAATTCCA,0.254
8,AGCTCTGG,-0.136
9,ATTCCCAA,0.0933
10,AGAAAGTC,0.037
11,ATCAGTAA,0.0691
12,CCTATCGC,-0.134
13,ATTTCGCG,0.275
14,GATTAAAA,0.157
15,GGGGACCC,0.143
16,AAGACTCA,-0.249
17,ATTTGTTC,0.272
18,TAGCAACA,0.135
19,CGCAGCTA,-0.0329
20,ATTGATTC,0.244
21,CTCACGCA,0.353
22,CACGCGGA,0.234
23,AAGGAGAC,-0.156

row,Sequence,PBM E-score
1,CCTTCGCC,-0.31
2,ATGTAGTA,0.154
3,AAATTTCC,0.113
4,GATTTCGA,0.00717
5,ATCCCCAT,0.124
6,CTCGATTA,0.251
7,CGAAAACA,0.0723
8,ACGCGACC,-0.0575
9,CTATATTA,0.229
10,CTATGATA,0.0584
11,AGCAAAGA,-0.0188
12,AATATATT,0.341
13,AAGAGAAT,0.231
14,ACGAACCC,-0.00702
15,ACAGCGCA,0.00939
16,CTCATTTC,-0.0953
17,CTCAGGGA,0.319
18,TATATGGA,0.0065
19,ATCTCAAC,0.158
20,CCGCAGAA,0.245
21,ATATATAC,0.329
22,AGGCGCCG,-0.0298
23,ACTGTTTA,-0.0842

row,Sequence,PBM E-score
1,GGAAACAA,0.105
2,GACATTGC,-0.0455
3,AACTGCAC,0.0736
4,CGGCCCCA,-0.253
5,CGCCAAAA,0.119
6,CGCGCGCC,0.211
7,CAACTTAG,0.221
8,AGACCCTG,0.431
9,GACCCTCC,0.16
10,AGCATATC,0.0744
11,CGGGGCCC,0.221
12,ACAACAGA,-0.0576
13,AATCGATA,0.158
14,GCAGCATA,0.0385
15,GCAAACCA,0.0737
16,AGCCGCCC,-0.0653
17,CAGGGGTA,0.166
18,AATGGCCA,-0.0344
19,GCGATACA,-0.00403
20,ATCGTGCG,0.272
21,GGTGCAAC,-0.13
22,ACATAGTA,0.0458
23,ACAAAAAC,0.0302

row,Sequence,PBM E-score
1,CAGGGATG,0.211
2,GTGACAAC,0.112
3,ATCAATTA,0.271
4,AGATCTAC,0.00881
5,AAAATAGA,0.118
6,AAGAATGT,0.107
7,TATAAAAA,0.164
8,GAGCGCGC,0.263
9,TATGAGCA,-0.127
10,GATCTTCA,0.0364
11,TTCGCGAA,0.22
12,TCAATACA,0.0827
13,CTACGTTC,-0.178
14,ATATATTA,0.245
15,CCTGATAC,0.229
16,TCCTAAAA,-0.251
17,CAGATGGC,-0.107
18,TCCAATAA,0.0718
19,AGTCCAAC,0.0694
20,ATTTGTTA,0.113
21,TATCCCAA,-0.005
22,CAGAGGGG,-0.314
23,AAAACTAA,0.234

row,Sequence,PBM E-score
1,CTCGGAGA,0.0113
2,TACCACAA,0.0795
3,CGGAACAA,0.122
4,CAGCGTTC,0.0488
5,GACAGCCC,-0.099
6,AATAAAGG,-0.0433
7,AAACTCTG,0.102
8,GAATACAA,0.107
9,ATGAGTAA,0.0697
10,TAACACTA,0.248
11,CATATAAA,0.00613
12,AAGGGTAC,0.165
13,GTATGCAA,0.0781
14,CTTAGAAC,0.0319
15,TCTCTAAA,-0.134
16,GATCGAAA,0.108
17,GTTCGAAC,0.233
18,GCATTCCC,-0.0654
19,AGTATTTA,0.0065
20,AACCTTAC,0.108
21,GAGTAATA,0.232
